Results taken from PubChem BioAssay (NCATS).
Records with an inconclusive call do not appear. Entries that show only a call come without a potency. Activity calls are given as the source filed them. The call rests on the fitted dose curve; in most records, active means well fitted inhibition curve with a large enough effect; inconclusive means small, poorly fitted or top-dose-only effect; inactive means flat fitted curve, though single readings scatter.

These compounds were tested against Voltage-gated inwardly rectifying potassium channel KCNH2 (Homo sapiens) (UniProt Q12809) (assay: qHTS Assay for Small Molecule Inhibitors of the Human hERG Channel Activity (AID 588834;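 further: lower thallium flux fluorescence means stronger hERG block; nearly all actives have a fitted effect of over 50% in size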)). Conditions: U2OS BacMam hERG, FluxOR thallium flux fluorescence; series mostly up to 46.1 µM.
Voltage-gated inwardly rectifying potassium channel KCNH2 (Homo sapiens), sequence (Q12809 whole entry, looked up): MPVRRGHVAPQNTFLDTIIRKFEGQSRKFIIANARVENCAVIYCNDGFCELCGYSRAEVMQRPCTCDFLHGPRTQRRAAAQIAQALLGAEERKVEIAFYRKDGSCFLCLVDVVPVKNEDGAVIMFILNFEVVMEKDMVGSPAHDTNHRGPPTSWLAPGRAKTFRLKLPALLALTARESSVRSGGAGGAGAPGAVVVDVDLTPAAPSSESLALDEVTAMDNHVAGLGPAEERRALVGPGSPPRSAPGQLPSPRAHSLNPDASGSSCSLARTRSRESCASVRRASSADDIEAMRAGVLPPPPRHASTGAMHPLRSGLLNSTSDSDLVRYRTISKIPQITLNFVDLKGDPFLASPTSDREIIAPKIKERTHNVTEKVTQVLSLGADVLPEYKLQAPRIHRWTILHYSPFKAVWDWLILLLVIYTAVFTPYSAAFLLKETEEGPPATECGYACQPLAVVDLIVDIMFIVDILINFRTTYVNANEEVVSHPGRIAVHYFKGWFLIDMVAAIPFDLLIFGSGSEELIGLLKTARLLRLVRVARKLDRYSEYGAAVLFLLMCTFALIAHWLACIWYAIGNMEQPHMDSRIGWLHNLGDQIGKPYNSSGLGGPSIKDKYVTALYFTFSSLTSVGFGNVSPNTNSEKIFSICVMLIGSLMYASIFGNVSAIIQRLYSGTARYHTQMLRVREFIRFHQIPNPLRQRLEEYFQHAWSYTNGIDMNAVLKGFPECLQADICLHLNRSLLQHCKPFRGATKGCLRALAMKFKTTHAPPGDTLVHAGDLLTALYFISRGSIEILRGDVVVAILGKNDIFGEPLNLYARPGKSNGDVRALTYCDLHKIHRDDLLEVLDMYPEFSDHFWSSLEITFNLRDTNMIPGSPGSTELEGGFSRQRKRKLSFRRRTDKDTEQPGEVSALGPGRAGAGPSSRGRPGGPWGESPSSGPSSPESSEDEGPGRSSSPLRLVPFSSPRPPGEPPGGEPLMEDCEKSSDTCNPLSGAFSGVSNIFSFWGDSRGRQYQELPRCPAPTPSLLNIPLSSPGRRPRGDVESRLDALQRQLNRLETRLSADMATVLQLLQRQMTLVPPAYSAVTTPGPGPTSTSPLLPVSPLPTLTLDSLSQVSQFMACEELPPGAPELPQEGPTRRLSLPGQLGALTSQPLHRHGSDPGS
Summary of the method: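 U2OS cells BacMam-transduced with hERG, 2000 cells/well, compound ~10 min at 37 °C before stimulation buffer. FluxOR thallium flux fluorescence read kinetically on FDSS; decrease indicates block; AC50 from Hill fits.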
Potency means the concentration at half of the fitted maximal effect.

Row | Compound | Potency
1 | CCCCCCCCCCCCCCCCCC(=O)OCC(O)CO (centres undefined) | inactive
2 | NCCc1ccn[nH]1 | inactive
3 | CN(C/C=C/c1ccccc1)Cc1cccc2ccccc12 | 10 µM (active)
4 | CC(=O)OCC(=O)[C@@]12N=C(C)O[C@@H]1C[C@H]1[C@@H]3CCC4=CC(=O)C=C[C@]4(C)[C@H]3[C@@H](O)C[C@@]12C | inactive
5 | CCOC(=O)COc1ccc2c(C)c(CCN(CC)CC)c(=O)oc2c1Cl | 12.6 µM (active)
6 | OC[C@H]1O[C@@H](n2cnc3c(=S)nc[nH]c32)[C@H](O)[C@@H]1O | inactive
7 | CC(=O)O[C@H]1C[C@@H]2CC[C@@H]3[C@H](CC[C@@]4(C)[C@H]3C[C@H]([N+]3(C)CCCCC3)[C@@H]4OC(C)=O)[C@@]2(C)C[C@@H]1[N+]1(C)CCCCC1 | inactive
8 | CN1C(CCl)Nc2cc(Cl)c(S(N)(=O)=O)cc2S1(=O)=O (centres undefined) | inactive
9 | CC1(C)O[C@@H]2C[C@H]3[C@@H]4CCC5=CC(=O)CC[C@]5(C)[C@@]4(F)[C@@H](O)C[C@]3(C)[C@]2(C(=O)CCl)O1 | inactive
10 | O=c1[nH]c(=O)n([C@H]2C[C@H](O)[C@@H](CO)O2)cc1C(F)(F)F | inactive
11 | CCCSS/C(CCO)=C(\C)N(C=O)Cc1cnc(C)nc1N | 11.2 µM (active)
12 | CC(=O)Oc1ccc(C(=C2CCCCC2)c2ccc(OC(C)=O)cc2)cc1 | inactive
13 | CC(C)(CO)[C@@H](O)C(=O)NCCCO | inactive
14 | CC(=O)O[C@]1(C(C)=O)CC[C@H]2[C@@H]3C[C@H](C)C4=CC(=O)CC[C@]4(C)[C@H]3CC[C@@]21C | inactive
